Measurements from PubChem BioAssay (Tox21).
Inconclusive results are not listed. Activity calls are given as the source filed them. Unless noted, calls follow the shape of the dose curve; as a rule, active = well fitted curve in the direction sought with a large enough effect in the repeat runs; inconclusive = weak or mixed curves; inactive = no such curve, though single readings can be large; an effect the other way counts as inactive or inconclusive.

Assays:
[1] = qHTS assay to identify small molecule agonists of the peroxisome proliferator-activated receptor delta (PPARd) signaling pathway - cell viability counter screen (AID 743211); also: % is scaled to controls: 0 for no effect and ±100 for the full control effect; nearly all actives have a fitted effect of over 55% in size
How it was run: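 HEK293H PPARd-bla, 3000 cells/well; 5 h preincubation 37C/5% CO2; cpd in DMSO, 17 h 37C; B/G FRET substrate 2 h RT; CellTiter-Glo 30 min RT, luminescence.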

[2] = target: Peroxisome proliferator-activated receptor delta (Homo sapiens) (UniProt Q03181); test: qHTS assay to identify small molecule agonists of the peroxisome proliferator-activated receptor delta (PPARd) signaling pathway (AID 743212; calls by dose curve; also: % is scaled to controls: 0 for no effect and ±100 for the full control effect)
How it was run: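 HEK293H UAS-bla reporter cells, human PPARd system; compounds delivered in DMSO after 5 h plating, then at 37 C. Beta-lactamase FRET read, 2 h RT substrate step.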

[3] = qHTS assay to identify small molecule antagonists of the peroxisome proliferator-activated receptor delta (PPARd) signaling pathway - cell viability counter screen (AID 743213); also: % is scaled to controls: 0 for no effect and ±100 for the full control effect; nearly all actives have a fitted effect of over 50% in size
How it was run: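 CellTiter-Glo was added to PPARd-bla HEK293H wells following 17 h compound treatment in the presence of 300 nM L165041. Luminescence was recorded after 30 min at room temperature.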

[4] = target: Peroxisome proliferator-activated receptor delta (Homo sapiens) (UniProt Q03181); test: qHTS assay to identify small molecule antagonists of the peroxisome proliferator-activated receptor delta (PPARd) signaling pathway (AID 743215; active = well fitted inhibition curve with a large enough effect in the signal ratio in the repeat runs, not every such curve was filed as active; the % refers to the signal ratio;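 also: cells stimulated with agonist L165041 at 300 nM final during compound exposure; series mostly up to about 62 µM; % is scaled to controls: 0 for no effect and ±100 for the full control effect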)
How it was run: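 PPARd-bla HEK293H cells (UAS-bla reporter) preincubated 5 h, then given compound plus 300 nM final L165041 agonist for 17 h at 37 C. Beta-lactamase activity read by LiveBLAzer B/G FRET substrate fluorescence after 2 h at room temperature.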

[5] = target: Bile acid receptor (Homo sapiens) (UniProt Q96RI1); test: qHTS assay to identify small molecule antagonists of the farnesoid-X-receptor (FXR) signaling pathway (AID 743217; active = well fitted inhibition curve with a large enough effect in the signal ratio in the repeat runs, not every such curve was filed as active; the % refers to the signal ratio; also: % is scaled to controls: 0 for no effect and ±100 for the full control effect)
How it was run: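 FXR-UAS-bla HEK 293T cells (beta-lactamase reporter) given compound plus chenodeoxycholic acid (50 uM final), 16 h at 37C. LiveBLAzer B/G FRET substrate added for 2 h at room temperature; fluorescence read.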

[6] = qHTS assay to identify small molecule agonists of the farnesoid-X-receptor (FXR) signaling pathway - cell viability counter screen (AID 743218); also: % is scaled to controls: 0 for no effect and ±100 for the full control effect; nearly all actives have a fitted effect of over 45% in size
How it was run: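 FXR-UAS-bla HEK 293T cells exposed to compounds for 16 h at 37C. Cytotoxicity read in the same wells by CellTiter-Glo luminescence after 30 min at room temperature, following the beta-lactamase FRET read.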

[7] = target: Bile acid receptor (Homo sapiens) (UniProt Q96RI1); test: qHTS assay to identify small molecule agonists of the farnesoid-X-receptor (FXR) signaling pathway (AID 743220; active = well fitted activation curve with a large enough effect in the signal ratio in the repeat runs, not every such curve was filed as active; the % refers to the signal ratio; also: % is scaled to controls: 0 for no effect and ±100 for the full control effect)
How it was run: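 Beta-lactamase reporter under UAS control in GeneBLAzer FXR HEK 293T cells (5000/well) measured with LiveBLAzer FRET substrate after 2 h at room temperature. Compound exposure lasted 16 h at 37C.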

[8] = qHTS assay to identify small molecule antagonists of the farnesoid-X-receptor (FXR) signaling pathway - cell viability counter screen (AID 743221; active = well fitted cell-killing curve with a large enough effect in the repeat runs, not every such curve was filed as active; also: % is scaled to controls: 0 for no effect and ±100 for the full control effect; nearly all actives have a fitted effect of over 50% in size)
How it was run: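 Luminescence from CellTiter-Glo measures cytotoxicity in GeneBLAzer FXR-UAS-bla HEK 293T cells. Cells were exposed to compounds with 50 uM chenodeoxycholic acid (final) for 16 h at 37 C, in wells also used for the reporter readout.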

[9] = target: Vitamin D3 receptor (Homo sapiens) (UniProt P11473); test: qHTS assay to identify small molecule agonists of the vitamin D receptor (VDR) signaling pathway (AID 743222; calls by dose curve; also: % is scaled to controls: 0 for no effect and ±100 for the full control effect)
How it was run: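 VDR-bla cells plated 4 h at 37 C, then exposed to compounds for 16 h at 37 C. Beta-lactamase reporter activity measured by fluorescence after 2 h room-temperature loading with LiveBLAzer B/G FRET substrate.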

[10] = qHTS assay to identify small molecule agonists of the vitamin D receptor (VDR) signaling pathway - cell viability counter screen (AID 743224); also: series mostly up to about 63 µM; % is scaled to controls: 0 for no effect and ±100 for the full control effect; nearly all actives have a fitted effect of over 50% in size
How it was run: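 VDR-bla cells, 4 h after plating, exposed to compounds for 16 h at 37C; viability then read in the same wells as CellTiter-Glo luminescence after 30 min at room temperature, following the bla FRET read.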

[11] = qHTS assay to identify small molecule antagonists of the vitamin D receptor (VDR) signaling pathway - cell viability counter screen (AID 743225); also: % is scaled to controls: 0 for no effect and ±100 for the full control effect; nearly all actives have a fitted effect of over 50% in size
How it was run: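 Read-out: CellTiter-Glo luminescence measured 30 min after reagent addition at room temperature. Cells were VDR-bla HEK 293T exposed 16 h at 37C, 5% CO2, to compound with 3 nM final calcitriol agonist.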

[12] = qHTS assay to identify small molecule agonists of the NFkB signaling pathway (AID 1159509; active = well fitted curve in the direction sought with a large enough effect in the signal ratio in the repeat runs, not every such curve was filed as active; the % refers to the signal ratio)
How it was run: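 NFkB-bla ME-180 cells with a beta-lactamase reporter under an NF-kB response element were plated overnight, treated with compounds in DMSO for 5 hr at 37 C, then loaded with FRET substrate for 1.5 hr at room temperature.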

[13] = qHTS assay to identify small molecule agonists of the NFkB signaling pathway - cell viability counter screen (AID 1159515; calls by dose curve; also: series mostly up to about 61 µM; % is scaled to controls: 0 for no effect and ±100 for the full control effect; nearly all actives have a fitted effect of over 55% in size)
How it was run: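 NFkB-bla ME-180 cells, 2,000/well, plated overnight at 37 C; compound added for 5 hr at 37 C. Viability read in the same wells as the bla reporter, by CellTiter-Glo luminescence after 30 min at room temperature.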

[14] = qHTS assay to identify small molecule agonists of the endoplasmic reticulum stress response signaling pathway (AID 1159516; active = well fitted activation curve with a large enough effect in the signal ratio in the repeat runs, not every such curve was filed as active; the % refers to the signal ratio; also: % is scaled to controls: 0 for no effect and ±100 for the full control effect)
How it was run: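 CellSensor ESRE-bla HeLa cells, 1,500 per well, plated overnight, then exposed to compounds for 5 hr at 37 C. Beta-lactamase reporter read with LiveBLAzer B/G FRET substrate after 2 hr at room temperature, 405 nm excitation, 460 and 530 nm emission.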

[15] = qHTS assay to identify small molecule antagonists of the retinoid-related orphan receptor gamma (ROR-gamma) signaling pathway - cell viability counter screen (AID 1159520)
How it was run: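 Cytotoxicity was read from cellular ATP (CellTiter-Glo luminescence) after 16 hr at 37 C with 1 uM doxycycline induction. The inducer was added 2 hr after compound transfer to Tet-on ROR gamma CHO cells.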

[16] = target: Nuclear receptor ROR-gamma (Homo sapiens) (UniProt P51449); test: qHTS assay to identify small molecule antagonists of the retinoid-related orphan receptor gamma (ROR-gamma) signaling pathway (AID 1159521)
How it was run: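 CHO Tet-on RORγ, RORE-luc reporter. Cpd 2 h pre-incubation, then dox hyclate 1 uM final, 16 h, 37 C/5% CO2. ONE-Glo luminescence; decrease = antagonist.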

[17] = qHTS assay to identify small molecule agonists of the AP-1 signaling pathway - cell viability counter screen (AID 1159525; calls by dose curve; also: nearly all actives have a fitted effect of over 55% in size)
How it was run: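 Luminescent ATP readout (Cell Titer Glo, 30 min RT), normalised to DMSO and tetra n-octyl ammonium bromide controls. Cells were ME-180 AP-1-bla in 0.5% dialyzed FBS Opti-MEM, with a 5 h, 37 °C compound exposure.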

[18] = qHTS assay to identify small molecule agonists of the AP-1 signaling pathway (AID 1159526; calls by dose curve; also: % is scaled to controls: 0 for no effect and ±100 for the full control effect)
[19] = target: Vitamin D3 receptor (Homo sapiens) (UniProt P11473); test: qHTS assay to identify small molecule antagonists of the vitamin D receptor (VDR) signaling pathway (AID 743223; active = well fitted inhibition curve with a large enough effect in the signal ratio in the repeat runs, not every such curve was filed as active; the % refers to the signal ratio; also: % is scaled to controls: 0 for no effect and ±100 for the full control effect)
How it was run: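 Antagonist mode uses 1alpha,25-dihydroxyvitamin D3 at 3 nM final as stimulus. VDR-bla cells receive compounds in DMSO, incubate 16 h at 37C, then a beta-lactamase FRET substrate for 2 h at room temperature before fluorescence measurement.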

Sequence of Bile acid receptor (Homo sapiens) (Q96RI1 whole entry, looked up): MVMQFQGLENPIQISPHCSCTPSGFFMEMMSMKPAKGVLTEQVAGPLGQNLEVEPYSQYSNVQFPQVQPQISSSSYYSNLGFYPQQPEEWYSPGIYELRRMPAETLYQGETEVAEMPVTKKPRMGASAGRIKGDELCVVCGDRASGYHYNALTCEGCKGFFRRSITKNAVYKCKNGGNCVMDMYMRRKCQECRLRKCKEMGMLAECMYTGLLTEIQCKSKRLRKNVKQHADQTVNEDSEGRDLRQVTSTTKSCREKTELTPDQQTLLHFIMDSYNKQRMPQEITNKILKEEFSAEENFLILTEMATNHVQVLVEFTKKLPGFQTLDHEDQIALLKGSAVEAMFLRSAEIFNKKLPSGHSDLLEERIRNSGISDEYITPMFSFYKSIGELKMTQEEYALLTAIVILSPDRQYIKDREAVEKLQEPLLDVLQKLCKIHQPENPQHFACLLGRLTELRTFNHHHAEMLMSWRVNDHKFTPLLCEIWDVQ
Sequence of Vitamin D3 receptor (Homo sapiens) (P11473 whole entry, looked up): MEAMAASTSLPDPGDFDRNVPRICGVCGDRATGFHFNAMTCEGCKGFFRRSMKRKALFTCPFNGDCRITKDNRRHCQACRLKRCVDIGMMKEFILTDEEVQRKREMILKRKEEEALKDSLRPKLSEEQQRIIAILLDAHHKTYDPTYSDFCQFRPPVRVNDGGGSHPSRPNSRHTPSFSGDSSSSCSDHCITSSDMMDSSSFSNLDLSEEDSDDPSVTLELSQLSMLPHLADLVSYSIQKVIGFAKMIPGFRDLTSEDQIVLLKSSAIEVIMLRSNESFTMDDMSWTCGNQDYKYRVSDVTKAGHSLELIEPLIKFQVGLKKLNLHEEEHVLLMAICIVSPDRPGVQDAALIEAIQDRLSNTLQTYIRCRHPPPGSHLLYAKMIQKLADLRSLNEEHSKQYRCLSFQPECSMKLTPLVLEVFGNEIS
Sequence of Peroxisome proliferator-activated receptor delta (Homo sapiens) (Q03181 whole entry, looked up): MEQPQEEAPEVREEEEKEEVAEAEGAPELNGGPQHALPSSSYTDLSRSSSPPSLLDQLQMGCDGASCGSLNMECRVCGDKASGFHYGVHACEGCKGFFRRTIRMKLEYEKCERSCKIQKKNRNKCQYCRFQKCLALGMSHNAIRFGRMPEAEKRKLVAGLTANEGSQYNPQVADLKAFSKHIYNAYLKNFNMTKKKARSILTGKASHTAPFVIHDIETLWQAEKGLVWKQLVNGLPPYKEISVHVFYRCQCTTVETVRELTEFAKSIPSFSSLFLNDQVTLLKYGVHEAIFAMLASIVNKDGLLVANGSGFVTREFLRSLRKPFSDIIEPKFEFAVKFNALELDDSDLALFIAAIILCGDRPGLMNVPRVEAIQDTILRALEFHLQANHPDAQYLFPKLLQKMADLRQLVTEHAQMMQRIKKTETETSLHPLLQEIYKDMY

C=COCCOCCOC=C
inactive: outcome [1] | outcome [2] | outcome [3] | outcome [4] | outcome [5] | Potency [6] | outcome [7] | outcome [8] | outcome [9] | outcome [10] | outcome [11] | outcome [12] | outcome [13] | outcome [14] | outcome [15] | outcome [16] | outcome [17] | outcome [18]

O=C(O)c1c(Cl)ccc(Cl)c1Cl
inactive: outcome [1] | outcome [2] | outcome [3] | outcome [4] | Potency [6] | outcome [8] | outcome [9] | outcome [10] | outcome [11] | outcome [12] | outcome [13] | outcome [14] | outcome [15] | outcome [16] | outcome [17] | outcome [18]

C[C@H](CCC(=O)NCC(=O)O)[C@H]1CC[C@H]2[C@@H]3[C@H](O)C[C@@H]4C[C@H](O)CC[C@]4(C)[C@H]3C[C@H](O)[C@]12C
inactive: outcome [3] | outcome [5] | Potency [6] | outcome [7] | outcome [8] | outcome [9] | outcome [19] | outcome [10] | outcome [12] | outcome [13] | outcome [14] | outcome [16] | outcome [17] | outcome [18]

C=CCOCC(O)CCl (stereo not given)
inactive: outcome [1] | outcome [2] | outcome [3] | Potency [6] | outcome [9] | outcome [19] | outcome [10] | outcome [11] | outcome [12] | outcome [13] | outcome [14] | outcome [15] | outcome [16] | outcome [17] | outcome [18]

CCC(O)C(C)(C)C (stereo not given)
inactive: outcome [1] | outcome [2] | outcome [3] | outcome [7] | outcome [10] | outcome [11] | outcome [12] | outcome [13] | outcome [14] | outcome [16] | outcome [17] | outcome [18]

O=c1[nH]c(=O)c2[nH]c(=O)[nH]c2[nH]1
inactive: activation [2] 2.22% [at 13.2 µM] | viability change, negative = cytotoxic [3] -1.61% [at 13.7 µM] | viability change, negative = cytotoxic [6] 18.5% [at 13.2 µM] | activity change, negative = cytotoxicity [8] 0.395% [at 13.2 µM] | activity change, negative = cytotoxicity [10] -0.867% [at 13.2 µM] | viability change, negative = cytotoxic [11] 18.1% [at 6.95 µM] | activation [12] -0.0901% [at 6.95 µM] | activity, negative = cytotoxic [13] 1.31% [at 6.95 µM] | activation [14] -2.27% [at 6.95 µM] | activity, negative = cytotoxicity [15] -0.126% [at 8.39 µM] | activity change, negative = inhibition [16] 25.7% [at 8.39 µM] | activation [18] -0.69% [at 6.97 µM]

CCCCCCCCCCCCCCCCI
inactive: outcome [2] | outcome [3] | outcome [4] | outcome [5] | Potency [6] | outcome [7] | outcome [8] | outcome [9] | outcome [19] | outcome [10] | outcome [11] | outcome [12] | outcome [13] | outcome [14] | activity, negative = cytotoxicity [15] -0.188% [at 19 µM] | activity change, negative = inhibition [16] 2.8% [at 19 µM] | viability change, negative = cytotoxic [17] -11.4% [at 15.8 µM] | activation [18] -9.43% [at 15.8 µM]

CC(=O)OC(C)(C)Cc1ccccc1
inactive: outcome [1] | outcome [2] | outcome [3] | outcome [4] | outcome [5] | Potency [6] | outcome [7] | outcome [8] | outcome [19] | outcome [10] | outcome [11] | outcome [12] | outcome [13] | outcome [14] | outcome [15] | outcome [16] | outcome [17] | outcome [18]

O=C1NC2NC(=O)NC2N1 (stereo not given)
inactive: outcome [1] | outcome [2] | outcome [3] | outcome [4] | outcome [5] | Potency [6] | outcome [7] | outcome [9] | outcome [19] | outcome [10] | outcome [12] | outcome [13] | outcome [14] | outcome [15] | outcome [16] | outcome [17] | outcome [18]
